Measured values as given in PubChem BioAssay (NCATS).
Several values for one entry are separate records, joined by “and”; a condition that tells them apart may be missing. Equal values may be shown once. Results filed as inconclusive are left out. A number with no mark means an inactive call. Activity calls are given as the source filed them. The call rests on the fitted dose curve; in most records, active means well fitted curve in the direction sought with a large enough effect; inconclusive means small, poorly fitted or top-dose-only effect, or another doubt; inactive means no such curve, though single readings can be large; an effect the other way counts as inactive or inconclusive.

Tests used:
[1] = Viability qHTS for spleen associated tyrosine kinase inhibitor (SYKi) naive MV4-11 cells (AID 1963823); further: nearly all actives have a fitted effect of over 40% in size
Procedure, shortened: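 Seeding of 500 SYKi-naive MV4-11 cells per well onto pre-dispensed compounds preceded a 72 hr incubation at 37 C. Luminescent CellTiter-Glo signal, read after 10 min at room temperature, reflected viable cells.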

[2] = Viability qHTS for spleen associated tyrosine kinase inhibitor (SYKi) drug resistant MV4-11 cells (AID 1963824); further: nearly all actives have a fitted effect of over 35% in size
Procedure, shortened: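 SYK-inhibitor-resistant MV4-11 AML cells were seeded at 500 per well onto compound and cultured 72 hours (37 °C, 5% CO2). CellTiter-Glo was then added, and after 10 min at room temperature, luminescence gave viability.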

[3] = Quantitative highthroughput screen to assess conditional lethalithy of NOMO1 cells grown in RPMI1640 with untreated serum (RPMI+s) (AID 1963876); further: nearly all actives have a fitted effect of over 35% in size
Procedure, shortened: (§1)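 Each medium arm—HPLM with 10% dialyzed FBS, or RPMI1640 with 5 mM glucose and 10% untreated or dialyzed FBS—was screened against an 11-point, 3-fold compound titration for 48 h at 37 °C, with CellTiter-Glo luminescence as endpoint.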

[4] = Quantitative highthroughput screen to assess conditional lethalithy of P12 Ichikawa cells grown in RPMI1640 with dialyzed fetal bovine serum (RPMI+ds) (AID 1963880); conditions: Potency: P12-Ichikawa viability; further: nearly all actives have a fitted effect of over 35% in size;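 on Viability: 100% = DMSO wells and 0% = empty wells on each plate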
Procedure, shortened: as §1

[5] = Quantitative highthroughput screen to assess conditional lethalithy of P12 Ichikawa cells grown in RPMI1640 with untreated serum (RPMI+s) (AID 1963881); conditions: Potency: viability; further: nearly all actives have a fitted effect of over 35% in size;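 on Viability: series mostly up to about 46 µM; 100% = DMSO wells and 0% = empty wells without cells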
Procedure, shortened: as §1

[6] = Quantitative highthroughput screen to assess conditional lethalithy of SEM cells grown in Human Plasma-Like Medium with dialyzed fetal bovine serum (HPLM+ds) (AID 1963882); further: nearly all actives have a fitted effect of over 35% in size; on Viability: series mostly up to about 46 µM
Procedure, shortened: as §1

[7] = Quantitative highthroughput screen to assess conditional lethalithy of SEM cells grown in RPMI1640 with unreated serum (RPMI+s) (AID 1963883); further: nearly all actives have a fitted effect of over 35% in size;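 on Viability: 100% = DMSO wells and 0% = empty wells without cells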
Procedure, shortened: as §1

[8] = Cellular viability qHTS for adrenocortical cancer (ACC) cell line SW-13 (AID 1963989); conditions: SW-13 ACC cells viability, CellTiter-Glo, 48 h; activity (max response): active compounds read low; further: nearly all actives have a fitted effect of over 65% in size;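 on activity (max response): cells grown in serum-free medium with ITS supplement; on the % scale 0 is the no-effect control and ±100 the full control effect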
Procedure, shortened: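 Here, serum-free SW-13 cultures were dosed up to 46 uM. Following 48 h, ATP-dependent luminescence (CellTiter-Glo) reported viable cells, and logistic modeling produced IC50 values.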

[9] = Cellular viability qHTS for adrenocortical cancer (ACC) cell line NCI-H295R (AID 1963990); further: nearly all actives have a fitted effect of over 60% in size
Procedure, shortened: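 Viability of NCI-H295R after 48 h of treatment (final up to 46 uM) measured through cellular ATP luminescence.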

[10] = Quantitative highthroughput screen to assess conditional lethalithy of NOMO1 cells grown in Human Plasma-Like Medium with dialyzed fetal bovine serum (HPLM+ds) (AID 1963878); further: nearly all actives have a fitted effect of over 35% in size;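 on Viability: 100% = DMSO wells and 0% = empty wells on each plate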
Procedure, shortened: as §1

[11] = Quantitative highthroughput screen to assess conditional lethalithy of P12 Ichikawa cells grown in Human Plasma-Like Medium with dialyzed fetal bovine serum (HPLM+ds) (AID 1963879); conditions: Potency: viability; further: nearly all actives have a fitted effect of over 35% in size; on Viability: series mostly up to about 46 µM
Procedure, shortened: as §1

[12] = Quantitative highthroughput screen to assess conditional lethalithy of SEM cells grown in RPMI1640 with dialyzed fetal bovine serum (RPMI+ds) (AID 1963884); further: nearly all actives have a fitted effect of over 35% in size;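 on Viability: series mostly up to about 46 µM; 100% = DMSO control wells and 0% = empty wells without cells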
Procedure, shortened: as §1

[13] = Quantitative highthroughput screen to assess conditional lethalithy of NOMO1 cells grown in RPMI1640 with dialyzed fetal bovine serum (RPMI+ds) (AID 1963877); further: nearly all actives have a fitted effect of over 30% in size;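 on Viability: series mostly up to about 46 µM; 100% = DMSO control wells and 0% = empty wells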
Procedure, shortened: as §1
Potency means the concentration at half of the fitted maximal effect.

Structure (SMILES)	Potency [1]	Potency [2]	Potency [3]	Potency [4]	Potency [5]	Potency [6]	Potency [7]	Potency [8]	Potency [9]	Potency [10]	Potency [11]	Potency [12]	activity (max response) [8] [%]	Potency [13]
CCOc1cc(N2CCC(O)CC2)ccc1Nc1ncc2c(n1)N(C)c1ccccc1C(=O)N2C	1.86 µM (active)	1.03 µM (active)	0.332 µM (active)	3.32 µM (active)	2.35 µM (active)	20.9 µM (active)	16.6 µM (active)	15.8 µM (active)	10 µM (active)	–	–	–	–	–
CNC(=O)Nc1ccc(-c2nc(N3CC4CCC(C3)O4)c3cnn(C4CCC5(CC4)OCCO5)c3n2)cc1	0.0742 µM (active)	0.166 µM (active)	0.059 µM (active)	–	–	–	0.0418 µM (active)	–	0.282 µM (active)	–	–	–	–	–
FC(F)c1nc2ccccc2n1-c1nc(N2CCOCC2)nc(N2CCOCC2)n1	0.186 µM (active)	820 nM (active) and 525 nM (active)	–	–	–	–	–	–	–	0.0148 µM (active)	–	–	–	–
CN(C)c1ccc(C2Nc3ccc4ccccc4c3C3=C2C(=O)CC(C)(C)C3)cc1Br (stereo unspecified)	inactive	14.8 µM (active)	–	inactive	inactive	inactive	inactive	–	inactive	inactive	inactive	inactive	-5.19	–
COc1cc(NCc2ccc3nc(N)nc(N)c3c2C)cc(OC)c1OC	1.05 µM (active)	42.2 nM (active) and 1.05 µM (active)	–	10.5 µM (active)	18.7 µM (active)	–	–	10.3 nM (active) and 1.12 µM (active)	14.6 nM (active) and 2.82 µM (active)	–	2.35 µM (active)	–	–	10.5 µM (active)
CC[C@]1(O)C[C@H]2CN(CCc3c([nH]c4ccccc34)[C@@](C(=O)OC)(c3cc4c(cc3OC)N(C=O)[C@H]3[C@@](O)(C(=O)OC)[C@H](OC(C)=O)[C@]5(CC)C=CCN6CC[C@]43[C@@H]65)C2)C1	0.0118 µM (active)	119 nM (active) and 10.5 nM (active)	–	0.0418 µM (active)	0.0264 µM (active)	0.0332 µM (active)	–	8.2 nM (active) and 28.2 nM (active)	146 nM (active) and 1.78 µM (active)	–	0.0264 µM (active)	0.0469 µM (active)	–	0.0662 µM (active)
O=C(Nc1ccccc1-c1cn2c(CN3CCNCC3)csc2n1)c1cnc2ccccc2n1	9.2 µM (active)	13 µM (active)	–	–	26.4 µM (active)	18.7 µM (active)	18.7 µM (active)	3.55 µM (active)	7.08 µM (active)	–	–	13.2 µM (active)	–	inactive
COc1cc2c(Nc3ccc(NC(=O)c4ccccc4)cc3)ncnc2cc1OCCCN1CCOCC1	1.16 µM (active) and 1.86 µM (active)	2.06 µM (active) and 2.09 µM (active)	–	3.32 µM (active)	–	–	3.72 µM (active)	–	15.8 µM (active)	inactive	3.72 µM (active)	2.96 µM (active)	-24.4	–
O=C(CN1C(=O)C2(CCCC2)NC[C@H]1c1cc(F)cc(F)c1)Nc1ccc2c(c1)C[C@@]1(C2)C(=O)Nc2ncccc21	inactive	18.6 µM (active)	–	inactive	inactive	–	inactive	–	inactive	20.9 µM (active)	inactive	inactive	–	–
CN(C)CCCN=c1c2ccccc2n(C)c2[nH]c(=O)n(C)c(=O)c12	5.9 µM (active)	8.33 µM (active)	–	18.7 µM (active)	18.7 µM (active)	11.8 µM (active)	–	25.1 µM (active)	28.2 µM (active)	–	26.4 µM (active)	9.35 µM (active)	–	20.9 µM (active)
COc1cc2nc(N3CCN(C(=O)c4ccco4)CC3)nc(N)c2cc1OC	10.3 µM (active)	11.6 µM (active)	–	–	–	9.35 µM (active)	10.5 µM (active)	–	–	13.2 µM (active)	16.6 µM (active)	7.43 µM (active)	-8.85	–
Cn1cc(-c2[nH]c3cc(NC(=O)[C@H](N)C4CCCCC4)cc4c3c2C=NNC4=O)cn1	0.0661 µM (active)	164 nM (active) and 83.3 nM (active)	–	6.62 µM (active)	7.43 µM (active)	2.96 µM (active)	–	–	inactive	–	16.6 µM (active)	1.18 µM (active)	–	5.26 µM (active)
CC(Oc1ccc(O)cc1)(P(=O)(O)O)P(=O)(O)O	inactive	inactive	–	–	–	–	–	–	inactive	–	–	–	1.35	26.4 µM (active)
CC[C@@]1(O)C[C@H](O[C@H]2C[C@H](N(C)C)[C@H](O[C@H]3C[C@H](O)[C@H](O[C@H]4CCC(=O)[C@H](C)O4)[C@H](C)O3)[C@H](C)O2)c2c(cc3c(c2O)C(=O)c2c(O)cccc2C3=O)[C@@H]1C(=O)OC	1.66 µM (active)	1.32 µM (active)	–	16.6 µM (active)	–	–	–	10 µM (active)	22.4 µM (active)	1.18 µM (active)	inactive	0.0662 µM (active)	–	–
CC1(C)CCC(CN2CCN(c3ccc(C(=O)NS(=O)(=O)c4ccc(NCC5CCOCC5)c([N+](=O)[O-])c4)c(Oc4cnc5[nH]ccc5c4)c3)CC2)=C(c2ccc(Cl)cc2)C1	0.105 µM (active)	10 nM (active) and 41.7 nM (active)	–	–	–	0.0332 µM (active)	0.0526 µM (active)	–	inactive	–	–	0.0264 µM (active)	-2.3	0.105 µM (active)
